Results: PubChem BioAssay AID624390 (National Center for Advancing Translational Sciences (NCATS), 2012)

biological target: Pyruvate kinase PKLR (Homo sapiens) (UniProt P30613); assay: qHTS for Activators of Human Muscle Isoform Pyruvate Kinase: Extended Characterization against Liver Pyruvate Kinase Probe 2; settings: purified hPK-L, ATP production, Kinase-Glo luminescence; series mostly up to 57.7 µM; activity change, positive = activation: at the top concentration
Experimental: Human pyruvate kinase liver (hPK-L) enzyme was supplied as a highly purified (>95% pure) preparation from Harvard Medical School and assayed for its ability to generate ATP from ADP using phosphoenolpyruvate (PEP) as a substrate. ATP generation was detected in a coupled reaction by luciferase-mediated luminescence, an ATP-dependent process. Pyruvate kinase substrates, PEP and ADP, were present in the assay at Km and approximately 10-fold below Km respectively. The enzyme was assayed at an intermediate level of activity to screen for both inhibitors and activators. NIH Chemical Genomics Center [NCGC] NIH Molecular Libraries Probe Centers Network [MLPCN] MLPCN Grant: MH085679 Assay Submitter (PI): Matthew G. Vander Heiden, Harvard Medical School
Three uL of substrate mix (at r.t.) in assay buffer (50 mM Imidazole pH7.2, 50 mM KCl, 7 mM MgCl2, 0.01% Tween 20, 0.05% BSA) was dispensed into white solid bottom 1,536 well microtiter plates so that the final concentrations of substrates in the assay were 0.1 mM ADP and 0.5 mM PEP. 23 nL of compound were delivered by a pin tool and 1 uL of enzyme mix (final concentration of 0.1 nM) in assay buffer (4 degree Celsius) was added. Plates were incubated at room temperature for 1 hour. Two uL of detection mix (Kinase-Glo, Promega; at 4 degree Celsius protected from light) was added and luminescence read by a ViewLux (Perkin Elmer) at 1 second exposure/plate. Data were normalized to the uninhibited (row 31). Additionally, a no enzyme and 5-fold enzyme control was dispensed in row 32, split equally between the two conditions.

Pyruvate kinase PKLR (Homo sapiens), sequence (P30613 whole entry, looked up, canonical isoform): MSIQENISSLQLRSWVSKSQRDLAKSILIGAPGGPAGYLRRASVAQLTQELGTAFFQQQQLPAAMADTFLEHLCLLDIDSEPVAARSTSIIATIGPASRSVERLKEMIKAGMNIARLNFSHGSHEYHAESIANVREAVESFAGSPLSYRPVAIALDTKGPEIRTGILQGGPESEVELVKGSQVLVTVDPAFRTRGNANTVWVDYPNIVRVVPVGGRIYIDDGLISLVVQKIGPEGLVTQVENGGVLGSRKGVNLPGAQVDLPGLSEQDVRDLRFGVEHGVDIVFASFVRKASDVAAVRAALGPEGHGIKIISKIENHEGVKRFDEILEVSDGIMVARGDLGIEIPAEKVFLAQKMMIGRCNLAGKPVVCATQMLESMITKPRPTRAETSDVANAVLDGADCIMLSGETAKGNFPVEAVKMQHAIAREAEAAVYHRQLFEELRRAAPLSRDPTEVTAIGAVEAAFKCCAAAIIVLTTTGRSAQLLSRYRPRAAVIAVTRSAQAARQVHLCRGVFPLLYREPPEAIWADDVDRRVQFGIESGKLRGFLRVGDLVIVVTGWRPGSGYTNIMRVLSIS

Activity change, positive = activation, inactive:
Nc1cccc(S(=O)(=O)N2CCCN(S(=O)(=O)c3ccc4c(c3)OCCO4)CC2)c1 10.9%
Cc1ccc(NS(=O)(=O)c2ccc3c(c2)CCC(=O)N3)cc1C -1.46%
O=S(=O)(c1ccc2c(c1)OCCO2)N1CCN(S(=O)(=O)c2c(F)cccc2F)CC1 -0.557%
COc1cccc(Cn2ncc3c4sc(S(C)=O)cc4n(C)c3c2=O)c1 (centres undefined) -7.39%
